Most compounds without a hit are left out; they make up all but 3.9% or so of the library.
HT1080-NT tox: kills 2HG-producing HT-1080-NT fibrosarcoma cells | HT-1080-NT fibrosarcoma viability, CellTiter-Glo ATP luminescence, 48 h | Potency, µM (titrated, usually from 46.1 µM), for inactives: at the top dose activity, negative = less viability, usual class: cytotoxic | hit rate 1.6% among 360,000;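 also: NT is the 2HG producing partner of a matched IDH1 knockdown line; 0% = DMSO-treated cells and -100% = media-only wells without cells; nearly all actives have a fitted effect of over 55% in size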
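Read-out is CellTiter-Glo luminescence after 10 minutes at room temperature, following 48 hours' compound treatment of HT-1080-NT cells (750 cells/well, RPMI, 5% FBS, 37 degrees C).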
TGFb SMAD3 inh: TGF-b pathway inhibition | hit rate 1.2% among 410,000 | Potency, µM (series often up to 46.1 µM), without a hit: at the top dose activity, negative = inhibition, hits mostly inhibitors | HepG2 CAGA-GFP TGF-b/SMAD3 reporter, GFP fluorescence, 18 h; TGF-beta stimulated, 500 pg/mL final | AID 588855; also: % is scaled to controls: 0 for no effect and ±100 for the full control effect; nearly all actives have a fitted effect of over 65% in size
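First, reporter cells (HEPG2 CAGA-GFP) rested 2 h at 37 degrees C. Next, compounds were pinned in and TGF-beta added to 500 pg/mL final. After 18 h, GFP was imaged per cell and summed per well.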
ATXN viability: viability counter-screen for ATXN expression inhibitors; hit rate 0.49% among 400,000; Potency, µM (series often up to 56.7 µM), most hits filed as cytotoxic; S2 cells (HEK-293 line with an ATXN2-luciferase reporter) viability, CellTiter-Fluor protease fluorescence, 24 h; also: nearly all actives have a fitted effect of over 40% in size
HepG2 viability: HepG2 cytotoxicity, counter-screen for TGF-b inhibitors. HepG2 CAGA-GFP viability, ATP luminescence, 18 h. Potency, µM (highest dose often 46.1 µM), without a hit: at the top dose activity change, negative = cytotoxicity, usual class: cytotoxic. hit rate 0.76% among 410,000. AID 588856
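HepG2 CAGA-GFP cells (1000/well, DMEM with 1% FBS) received compound, then TGF-beta at 500 pg/mL final, and were incubated 18 hours at 37 degrees C. Viability was read by CellTiter-Glo luminescence. Media-only wells were set as complete cell-killing and DMSO as no toxicity.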
HT1080 IDH1KD tx: toxicity to HT-1080 IDH1 knockdown cells (counter line). Potency, µM (highest dose often 46.1 µM), for the others: at the highest dose activity, negative = toxicity, hits mostly cytotoxic. HT-1080 IDH1 knockdown viability, ATP luminescence, 48 h. hit rate 2% among 360,000;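 also: 0% = DMSO wells and -100% = cell-free medium wells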
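Assay cells: HT-1080 with IDH1 knockdown, 750 per well, RPMI/5% FBS. Exposure: 48 h at 37 °C following 2 h pre-incubation. Read: CellTiter-Glo luminescence; fitted concentration-response, curve class assigned.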
ATXN2 expr inh: reduces ATXN2 reporter expression in HEK-293 cells; AID 1745845; Potency, µM (series often up to 57 µM), for the others: top-dose activity change, negative = inhibition, most hits filed as inhibitors; hit rate 0.72% among 360,000; HEK-293 ATXN2-luciferase reporter, luminescence, 24 h; also: % is scaled to controls: 0 for no effect and ±100 for the full control effect; nearly all actives have a fitted effect of over 55% in size
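qHTS (up to 57 uM final) was run with 24 h compound exposure of reporter cells at 37 °C. Each well was multiplexed: SteadyGlo luminescence measured ATXN2-luciferase expression after a fluorogenic Gly-Phe-AFC viability readout (25 uM final).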
Numbers without * were called inactive. Calls follow the shape of the dose curve; as a rule, active = well fitted curve in the direction sought with a large enough effect; inconclusive = small, poorly fitted or top-dose-only effect, or another doubt; inactive = no such curve, though single readings can be large; an effect the other way counts as inactive or inconclusive. Potency is read from the fitted curve at half-maximal effect.

`OC(c1cccc(CN2CCCCC2)c1)c1ncc(-c2cccc3ccccc23)[nH]1` (configuration not stated) gave HT1080-NT tox 16µM*, TGFb SMAD3 inh -14%, ATXN viability inactive, HepG2 viability -58%, HT1080 IDH1KD tx inconclusive and ATXN2 expr inh -10%.
Screening O=C(O)[C@@H](c1ccc(OCc2ccc3ccccc3n2)cc1)C1CCCC1 returned ATXN2 expr inh 28%.
`COc1ccc(C2Nc3ccccc3C(=O)N2c2cccc3ccccc23)cc1COc1c(C)cccc1C` (configuration not stated) gave TGFb SMAD3 inh 25% and HepG2 viability 3%.
`COc1ccc(CNC(=O)C[C@H]2C[C@H](C(=O)N3CCCCC3)[C@@]3(C)c4[nH]c5cc(-c6ccco6)ccc5c4CCN3C2=O)cc1OC` gave HT1080-NT tox -1%, TGFb SMAD3 inh inconclusive, ATXN viability inconclusive, HepG2 viability -4%, HT1080 IDH1KD tx -14% and ATXN2 expr inh inconclusive.
For Cc1cc(C(=O)NCc2nnc3n2CCN(Cc2ccc(F)cc2F)CC3)c(C)o1 the results were ATXN viability inactive.
For Cc1ncc2c(c1CNS(=O)(=O)N(C)C)CCN(C(=O)/C=C/c1ccccc1F)C2 the results were ATXN viability inactive.
Screening CCCCCCCNC(=O)C1(CC2CC(c3ccc(Cl)cc3)=NO2)CCN(C(=O)Cc2ccc(F)cc2)CC1 (configuration not stated) returned HT1080-NT tox 0%, TGFb SMAD3 inh 0%, ATXN viability inactive, HepG2 viability -4%, HT1080 IDH1KD tx 0% and ATXN2 expr inh 0%.
Cc1ccc(C)c(NS(=O)(=O)c2ccc(-c3cnc(C4CC4)o3)cc2)c1 was read as HT1080-NT tox 0.1µM*, TGFb SMAD3 inh inconclusive, ATXN viability inconclusive, HepG2 viability -50% and HT1080 IDH1KD tx 0.16µM*.
For OC1(C#Cc2c(-c3ccsc3)oc3ccc(N4CCOCC4)cc23)CCCCC1 the results were HT1080-NT tox inconclusive, TGFb SMAD3 inh inconclusive, ATXN viability inconclusive, HepG2 viability -21%, HT1080 IDH1KD tx inconclusive and ATXN2 expr inh -29%.
For COc1ccc(OCC(=O)Nc2ccccc2N2CCCCC2)cc1 the results were HT1080-NT tox 3.3µM*, TGFb SMAD3 inh -15%, ATXN viability inactive, HepG2 viability 0%, HT1080 IDH1KD tx 4.1µM* and ATXN2 expr inh -26%.
Screening Cc1ccc(N2CCN(C(=O)c3cn(C)c4ccc(S(=O)(=O)N5CCC(C)CC5)cc4c3=O)CC2C)cc1 (configuration not stated) returned TGFb SMAD3 inh inconclusive, ATXN viability inactive, HepG2 viability -19% and ATXN2 expr inh -7%.
Screening COc1ncnc2c1ncn2CCCNCC(c1ccccc1)c1ccccc1 returned HT1080-NT tox -15%, TGFb SMAD3 inh 1%, ATXN viability inactive, HepG2 viability -20%, HT1080 IDH1KD tx -8% and ATXN2 expr inh -16%.
CC(=O)Nc1ccc(C(=O)Nc2nc(-c3ccccn3)cs2)cc1 was read as HT1080-NT tox -7%, TGFb SMAD3 inh -1%, ATXN viability inactive, HepG2 viability -56%, HT1080 IDH1KD tx -5% and ATXN2 expr inh -9%.
OC1(c2cccnc2)CCN(Cc2ccc3c(c2)CN(Cc2ccsc2)CCO3)CC1 was read as ATXN viability inactive.
`COc1ccc(-n2c(CCc3ccccc3)nnc2SCC(=O)NCc2ccccc2)cc1` gave HT1080-NT tox -1%, TGFb SMAD3 inh -4%, ATXN viability inactive, HepG2 viability -22%, HT1080 IDH1KD tx -7% and ATXN2 expr inh 0%.
CCS(=O)(=O)N1CC(=O)N(c2cccc(Cl)c2)C(C)(C(=O)NC2CCCCCC2)C1 (configuration not stated) was read as TGFb SMAD3 inh inconclusive and HepG2 viability -17%.
Screening COc1cc(NC(=O)Cn2c(C)cc(C)c(C#N)c2=O)cc(OC)c1 returned TGFb SMAD3 inh -9% and HepG2 viability -37%.
`COc1ccccc1C(=O)N1CCCC(c2nc(SCCN3CCOCC3)ncc2C)C1` (configuration not stated) gave ATXN viability inactive.
For CSc1ccc(CNC(=O)C2CCCN(S(=O)(=O)N(C)c3ccc(F)cc3)C2)cc1 (configuration not stated) the results were TGFb SMAD3 inh 4.5µM* and HepG2 viability -22%.
Cc1ccc(N/N=C/c2cccnc2)cc1 was read as HT1080-NT tox inconclusive, TGFb SMAD3 inh 2%, ATXN viability inconclusive, HepG2 viability -1%, HT1080 IDH1KD tx 8.2µM* and ATXN2 expr inh 50%.
`CC[n+]1c(C)cc2c(sc3ccccc32)c1C` gave HT1080-NT tox 5.2µM*, TGFb SMAD3 inh inconclusive, ATXN viability inactive, HepG2 viability -17%, HT1080 IDH1KD tx inconclusive and ATXN2 expr inh -34%.
For CNC(=O)CCc1nc(-c2ccc(C(C)(C)C)cc2)no1 the results were HT1080-NT tox 1%, TGFb SMAD3 inh -3%, ATXN viability inactive, HepG2 viability 2%, HT1080 IDH1KD tx 5% and ATXN2 expr inh 23%.
For COc1ccc(C2=C(CN(C)C)C(c3ccccc3)c3ccccc3O2)cc1 (configuration not stated) the results were HT1080-NT tox 21µM*, TGFb SMAD3 inh inconclusive, ATXN viability inconclusive, HepG2 viability -26%, HT1080 IDH1KD tx 23µM* and ATXN2 expr inh inconclusive.
For CCOC(=O)[C@]12CCC=C1N(Cc1ccc3c(c1)OCO3)C(=O)[C@H](CC(=O)NCc1ccc(OC)c(OC)c1)C2 the results were HT1080-NT tox -2%, ATXN viability inconclusive, HT1080 IDH1KD tx 1% and ATXN2 expr inh 9%.
NNc1nc(-c2ccccc2)cc(-c2ccccc2)n1 was read as HT1080-NT tox -20%, TGFb SMAD3 inh -2%, ATXN viability inconclusive, HepG2 viability -31%, HT1080 IDH1KD tx inconclusive and ATXN2 expr inh inconclusive.
CCCCc1ccc(NC(=S)NCCc2ccc(F)cc2)cc1 was read as HT1080-NT tox inconclusive, TGFb SMAD3 inh 16µM*, ATXN viability inactive, HepG2 viability -105%, HT1080 IDH1KD tx inconclusive and ATXN2 expr inh -9%.
COc1ccc(C(=O)O/N=C(\N)c2ccccn2)cc1 was read as HT1080-NT tox 13µM*, TGFb SMAD3 inh 6%, ATXN viability inactive, HepG2 viability -42%, HT1080 IDH1KD tx 16µM* and ATXN2 expr inh 11µM*.
